Hit rate of the full screen: of about 370,000 compounds, about 2,300 (0.62%) were called active. The sample holds actives, similar compounds and a random draw of the others, so the mix is not that of the screen. Values without a mark were called inactive.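 How the source made its calls: active means inhibition above a per-campaign cutoff equal to the mean of compounds falling between control-based bounds plus 3 SD (cut at about 20% in these data); inactive means the rest.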
molecular target: Disintegrin and metalloproteinase domain-containing protein 10 (Homo sapiens) (UniProt O14672); test: blockers of ADAM10 peptide cleavage – biochemical, QFRET, HTS, primary screen (AID 720582); settings: recombinant ADAM10, EDANS/DABCYL FRET peptide cleavage, 3 h; at 7 µM; active compounds read high;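 further: 0% = DMSO wells while the 100% control is not disclosed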
Sequence (O14672 214-748 limits assumed): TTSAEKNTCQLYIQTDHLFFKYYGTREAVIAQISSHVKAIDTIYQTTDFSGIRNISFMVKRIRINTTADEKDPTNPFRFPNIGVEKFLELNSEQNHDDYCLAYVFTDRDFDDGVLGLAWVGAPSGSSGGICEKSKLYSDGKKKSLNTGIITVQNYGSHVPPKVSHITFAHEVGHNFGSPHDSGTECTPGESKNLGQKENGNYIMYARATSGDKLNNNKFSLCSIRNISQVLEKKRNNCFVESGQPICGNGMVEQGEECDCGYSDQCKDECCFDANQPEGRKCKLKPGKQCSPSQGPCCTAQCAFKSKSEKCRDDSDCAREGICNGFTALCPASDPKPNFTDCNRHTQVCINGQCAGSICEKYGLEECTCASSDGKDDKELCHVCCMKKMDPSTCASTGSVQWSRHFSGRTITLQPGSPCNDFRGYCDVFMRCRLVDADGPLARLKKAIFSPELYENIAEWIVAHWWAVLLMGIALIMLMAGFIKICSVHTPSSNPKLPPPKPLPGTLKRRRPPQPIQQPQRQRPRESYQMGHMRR

For `O=C(Cn1c(=O)n(CC2CS2)c2ccccc21)N1CCCCC1` (stereo not given), which inhibition is on record?
Its inhibition is -0.6%.

`Cc1ccccc1CCC[C@@H](CC1CCCCC1)CN(C)C(=O)Oc1ccccc1` was tested. Which inhibition did it give?
The inhibition was 1.44%.

How did the inhibition turn out when `COP(=O)(Sc1ccccc1)C(Cc1ccccc1)NC(=O)OCc1ccccc1` (stereo not given) was run?
The inhibition was 2.57%.

`COc1ccc(-n2nnnc2C(c2cccc3ccccc23)N2CCC(n3c(=O)[nH]c4ccccc43)CC2)cc1` (stereo not given) was tested. Which inhibition did it give?
Its inhibition is 22.7% (active).

For `O=c1[nH]c2ccccc2n1C1CCN(C(c2ccccc2)c2nnnn2Cc2ccccc2)CC1` (stereo not given), which inhibition is on record?
Its inhibition is -9.55%.

How did the inhibition turn out when `COC(=O)C1=C(c2ccc(F)cc2OCc2ccccc2)C[C@@H]2CC[C@H]1N2C(=O)NCc1ccc(Cl)cc1` was run?
Its inhibition is 17.6%.

`O=C1C2(Cl)C3(Cl)C4(Cl)C(Cl)(Cl)C5(Cl)C3(Cl)C1(Cl)C5(Cl)C24Cl` (stereo not given) was tested. Which inhibition did it give?
Its inhibition is 31.6% (active).

`CN1CCC(N(C)Cc2cccnc2)CC1` was tested. Which inhibition did it give?
The inhibition was -14.6%.

`Cc1ccc(-c2nc3ccccc3c(=O)n2-c2ccc(Br)cn2)cc1` was tested. Which inhibition did it give?
The inhibition was 8.84%.

For `CCOP(=O)(OCC)C(O)c1ccc(OC)cc1OC` (stereo not given), which inhibition is on record?
The inhibition was 1.75%.

How did the inhibition turn out when `COC(=O)C1=C(c2cccc(OCc3ccccc3)c2)C[C@@H]2CC[C@H]1N2C(=O)NCc1ccc(Br)cc1` was run?
Its inhibition is 19.1%.

With `CO[C@H]([C@H](C)/C=C/N(C)C=O)[C@@H](C)C(=O)CC[C@H](C)[C@H](O)[C@H](C)[C@H]1OC(=O)/C=C/C(C)=C/[C@H](O)[C@H](OC)C[C@@H]2C=CC[C@@H](C[C@H](OC)[C@@]3(CO3)[C@@H](OC)C[C@@H](OC)[C@@H]1C)O2` as the compound, how does the inhibition read?
Its inhibition is 3.02%.

How did the inhibition turn out when `O=c1[nH]c2ccccc2n1C1CCN(C(c2ccnc3ccccc23)c2nnnn2Cc2ccccc2)CC1` (stereo not given) was run?
Its inhibition is -0.89%.

For `COC(=O)C1=C(c2ccc(-c3ccccc3)c(F)c2)C[C@@H]2CC[C@H]1N2C(=O)NCc1ccc(F)cc1`, which inhibition is on record?
Its inhibition is 28.2% (active).

`O=C(NCC(c1cccnc1)N1CCN(c2ccccc2)CC1)Oc1ccccc1` (stereo not given) was tested. Which inhibition did it give?
Its inhibition is 0.63%.
